An excerpt weighted towards active compounds, which were near 2% of everything screened.
Insulin prom inh: TRM-6 insulin promoter activity inhibition. inhibition, % at 2 µM. 130,000 tested, 0.9% active. TRM-6 cells (human fetal islet line), insulin promoter-eGFP reporter, imaging; reporter expression induced with tamoxifen;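 active = inhibition above the mean plus 3 SD, with well images judged a real hit on visual review, cut at about 60% in these data, passing the limit was not always enough; inconclusive = inhibition over the cutoff but images rejected on review; inactive = inhibition not above the cutoff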
Autophagy HCS: autophagy modulation, high-content screen | MEF GFP-LC3 puncta imaging; test concentration mostly 10 µM | calls only at 10 µM (by protocol) | 190,000 tested, 0.98% active;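 active = percentage of spot-positive cells more than 3 SD above its plate mean, without a fluorescence outlier flag or 80% toxicity; inconclusive = no clear call, values can overlap the other calls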;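 note: spot-positive cell cutoff set from DMSO-treated cells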
Ins promoter up: MIN6 insulin promoter up-regulation; MIN6 insulin promoter-GFP reporter, high-content imaging; stronger effect = higher value; z-score at 5 µM; 190,000 tested, 0.3% active;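 active = z-score above 3 at 5 µM with at least 500 cells counted in the well; inconclusive = wells under 500 cells, flagged as cytotoxic or low count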
PERK inhibitor: blocks human PERK kinase | CHO PERK-DD fusion, SEAP luminescence translation reporter | inhibition, % at 5.6 µM | Q9NZJ5 | 220,000 tested, 0.17% active | AID 1416;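 active = inhibition above the mean inhibition of all tested compounds plus 3 SD, set separately per screening campaign, cut at about 2.9% in these data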;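 note: PERK kinase domain activated by AP20187 dimerizer at 100 nM; 0% = DMSO with dimerizer and 100% = rapamycin at 8.4 µM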
Target sequence (Q9NZJ5 whole entry, looked up, the tested form may be a part): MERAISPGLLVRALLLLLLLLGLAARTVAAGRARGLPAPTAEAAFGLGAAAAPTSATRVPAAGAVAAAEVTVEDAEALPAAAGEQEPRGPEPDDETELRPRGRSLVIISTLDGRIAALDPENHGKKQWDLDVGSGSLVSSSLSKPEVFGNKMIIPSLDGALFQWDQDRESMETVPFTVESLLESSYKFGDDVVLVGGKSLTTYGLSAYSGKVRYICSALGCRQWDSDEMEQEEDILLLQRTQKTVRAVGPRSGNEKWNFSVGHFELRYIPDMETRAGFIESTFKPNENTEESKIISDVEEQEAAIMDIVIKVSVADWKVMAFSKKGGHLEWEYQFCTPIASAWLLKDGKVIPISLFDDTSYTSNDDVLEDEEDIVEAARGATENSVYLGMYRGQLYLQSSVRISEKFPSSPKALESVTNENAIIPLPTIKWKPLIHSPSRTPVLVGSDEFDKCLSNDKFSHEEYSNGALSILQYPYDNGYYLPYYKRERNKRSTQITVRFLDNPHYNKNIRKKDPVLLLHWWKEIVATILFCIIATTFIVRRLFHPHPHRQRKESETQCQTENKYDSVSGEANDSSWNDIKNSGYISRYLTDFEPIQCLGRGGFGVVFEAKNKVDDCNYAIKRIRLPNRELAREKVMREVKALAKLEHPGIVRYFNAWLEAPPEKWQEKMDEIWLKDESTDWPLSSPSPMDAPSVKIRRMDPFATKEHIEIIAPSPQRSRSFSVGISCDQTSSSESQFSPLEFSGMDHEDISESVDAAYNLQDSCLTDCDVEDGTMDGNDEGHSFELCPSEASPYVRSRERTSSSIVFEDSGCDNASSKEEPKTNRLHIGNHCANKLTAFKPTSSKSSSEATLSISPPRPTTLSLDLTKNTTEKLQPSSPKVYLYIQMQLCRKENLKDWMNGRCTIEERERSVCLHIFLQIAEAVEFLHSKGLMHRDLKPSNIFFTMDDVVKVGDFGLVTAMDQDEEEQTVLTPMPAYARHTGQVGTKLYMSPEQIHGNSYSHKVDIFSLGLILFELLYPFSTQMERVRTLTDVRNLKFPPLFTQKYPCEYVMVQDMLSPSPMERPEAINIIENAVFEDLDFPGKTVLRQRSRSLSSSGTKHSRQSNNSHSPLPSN
eIF4E-4G inh: eIF4E/eIF4G interaction inhibition in translation initiation. AID 782. TR-FRET eIF4E-eIF4GI(517-606) binding, 2 h. 220,000 tested, 0.37% active. inhibition, % at 21.7 µM. P63073+Q04637;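 active = inhibition above about 30%, limit read from the data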;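 note: 0% = full FRET control wells and 100% = background wells lacking eIF4GI fragment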
Active calls of the source: *; i = inactive; ? = inconclusive; nt = no result given; + = active, no number; [ ] = another dose, or the depositor's remark.

SMILES	Insulin prom inh	Autophagy HCS	Ins promoter up	PERK inhibitor	eIF4E-4G inh
O=C(c1ccc(N2CCCCC2)c([N+](=O)[O-])c1)N(c1ccccn1)c1ccccn1	21.4	i	-0.04	0.1	-2.1
O=C(NN1C(=O)/C(=C/C=C/c2ccco2)SC1=S)c1ccccc1O	nt	nt	0.06	0.9	35.9*
O=C(CSc1nc(-c2ccc(F)cc2)nc2c1Cc1ccccc1O2)Nc1cccc(C(=O)O)c1	nt	i	-0.15	0.6	62.7*
CCOc1ccccc1C(=O)N1CCN=C1SC	nt	i	?	1.8	-1.7
COc1ccc(C(=O)c2ccc(OC)c(Br)c2)cc1Br	nt	i	-0.12	0.1	9.6
COc1cccc(C(=O)Nc2nnc(-c3ccc(F)cc3)o2)c1	nt	nt	0.41	nt	95.0*
CCOc1ccc(-n2cc(C(=O)Nc3ccc(Cl)cn3)c3cc(OC)c(OC)cc3c2=O)cc1	-25.8	+	-1.01	-0.6	6.7
COCC(C)NCc1ccc(OC)c(Br)c1 (centres undefined)	-26.7	i	0.17	0.4	-3.7
COc1ccccc1N1CCN(C(=O)c2ccc(Cl)c(S(=O)(=O)NCc3ccco3)c2)CC1	0.0	+	-0.28	-1.4	-0.2
O=S(=O)(NCC1CCCO1)c1ccc(-c2ccc(Cl)cc2)cc1 (centres undefined)	nt	+	-0.56	-0.7	-1.8
CCOP(=O)(C1=C(O)C(=O)C(C(C)(C)C)=CC1=O)c1ccccc1 (centres undefined)	66.7*	i	-0.44	0.3	0.2
CC(=O)NC(C)C(=O)OCC(=O)c1ccc(-c2ccccc2)cc1 (centres undefined)	0.0	+	-0.45	0.7	-0.9
CC(C)=CCN1CCN(Cc2cc(F)ccc2-n2nc(C)cc2C)CC1CCO (centres undefined)	-69.6	i	-0.02	0.2	-3.2
O=C(Nc1ccc2[nH]ccc2c1)c1cccs1	nt	nt	0.07	-0.1	32.4*
Cc1cc(C)n(-c2nc3c(c(=O)n(C)c(=O)n3C)n2CC(O)COc2ccccc2C)n1 (centres undefined)	76.9*	i	nt	-0.2	nt
O=C1CN(C(=O)c2cc3ccccc3oc2=O)C(c2ccc(F)cc2)c2cc(Br)ccc2N1 (centres undefined)	-38.1	+	0.76	-0.2	-0.1
COc1ccc(-c2csc(NC(=O)CSc3nc(SC)ns3)n2)cc1	41.4	i	-0.15	0.6	-6.1
Cn1c(SCC(=O)NCc2ccc3c(c2)OCO3)nnc1-c1cccs1	0.0	i	1.13	0.5	-11.0
COc1ccc(-c2ccc(CO)o2)cc1N	nt	+	-0.15	1.1	0.1
CCCCN(C(=O)Nc1ccc(OCC)cc1)C1CCN(C(C)=O)CC1	-7.7	i	0.03	-1.1	5.6
COc1ccc(OC)c(C2=NOC(C(=O)NCC3CCCO3)C2)c1 (centres undefined)	nt	i	3.67*	-0.3	nt
Cc1ccc(Cl)cc1N1CCN(CC(=O)Nc2ccc(CN3CCCCC3)cc2)CC1	60.0	+	?	-1.6	7.0
Cc1nn2c(nc1=O)SCC(c1ccccc1)=N2	81.6*	i	0.46	0.1	-3.4
CCN(CC)S(=O)(=O)c1cccc(NC(=O)COc2ncnc3sccc23)c1	nt	i	-0.16	-1.0	-1.6
NC1=NC(=O)/C(=C\c2ccsc2)S1	nt	i	0.06	0.3	63.1*
SMILES	Insulin prom inh	Autophagy HCS	Ins promoter up	PERK inhibitor	eIF4E-4G inh
CCOC(=O)c1sc(NC(=S)NC(=O)c2ccccc2)c(C(=O)OCC)c1C	20.7	+	-0.47	0.1	7.9
COc1ccc(N(C)S(=O)(=O)c2cccc(C(=O)Nc3nc4ccccc4[nH]3)c2)cc1	71.4*	i	-3.07	-1.1	-3.9
CC(C(=O)Nc1ccc(S(=O)(=O)N2CCCCC2)cc1)N1CCN(c2ccccn2)CC1 (centres undefined)	nt	i	0.45	-0.9	-3.3
CCOC(=O)c1cc(-c2ccccc2)sc1NC(=S)Nc1cc(C)ccn1	nt	+	0.24	1.3	nt
O=C(Nc1ccccc1C(=O)N1CCCC1)c1ccccc1	-53.9	i	0.15	0.5	6.3
COC(=O)c1ccc(C)c(NS(=O)(=O)c2ccc(OC)cc2)c1	100.0*	+	-1.54	-0.7	2.0
O=C(c1cc([N+](=O)[O-])ccc1N1CCOCC1)N1CCCC1	6.7	i	0.4	0.5	1.0
O=C(O)C(Cc1ccccc1)N1C(=O)/C(=C/C=C/c2ccco2)SC1=S (centres undefined)	nt	nt	-0.42	0.4	53.4*
Cc1ccc(NCc2nnc(SCC(=O)c3ccccc3)n2Cc2ccco2)c(C)c1	nt	i	-0.99	-1.4	2.1
O=C(NC1CC1)c1cc(-c2ccco2)nc2ccccc12	nt	nt	-0.42	1.6	56.5*
CN(CC(=O)Nc1ccc(N2CCOCC2)cc1)CC(=O)Nc1ccc(Cl)cc1[N+](=O)[O-]	12.5	i	0.19	-0.6	4.2
CCCc1c2ccccc2nc2ccccc12	84.6*	i	0.17	-0.4	5.8
Fc1ccc2nc3[nH]c4ccccc4c3nc2c1	90.9*	i	-0.32	-0.3	-1.9
COc1ccc(C(=O)c2sc3nc(C)cc(-c4cccs4)c3c2N)cc1OC	-103.2	+	2.55	-0.8	0.9
Cc1snc(S(=O)(=O)/C(C#N)=N/Nc2cccc(C(F)(F)F)c2)c1C#N	75.0*	i	0.32	-0.1	1.4
CCOC(=O)N1CCC(NC(=O)C(Cc2ccccc2)NC(=O)C2CCCCC2)CC1 (centres undefined)	-22.6	i	-1.09	0.5	2.1
Cc1cccc(NC(=O)C2CCCN2/C=C/C(=O)C(F)(F)F)c1C (centres undefined)	nt	i	-0.63	0.3	-2.5
Cc1ccc(-c2nn(-c3ccccc3)cc2/C=N/NC(=O)c2ccc(Br)o2)cc1	23.3	i	?	0.0	16.3
CC(C)c1ccc(NC(=O)C(c2ccc3c(c2)OCO3)N2CCCCC2)cc1 (centres undefined)	nt	i	-0.99	-0.6	-1.9
Clc1ccc(-n2nnnc2Sc2ncnc3sccc23)cc1	68.0	+	nt	0.2	nt
CCc1ccc2c(c1)cc(C)c1nnc(SCC(=O)Nc3cc(OC)c(OC)cc3C(=O)O)n12	nt	i	0.17	1.6	5.0
COc1ccc(C[C@H]2CN3C(=NC[C@@H]3Cc3ccccc3)N2CCNC(=O)c2ccc(C)c(Br)c2)cc1	nt	+	-0.19	0.4	7.0
CCNc1nc(Oc2ccc(F)cc2)cc(C(F)(F)F)n1	nt	i	-0.3	0.4	-4.4
NNC(=O)CCc1ccc(S(=O)(=O)N2CCOCC2)cc1	81.2*	i	0.16	1.3	3.0
O=C(CSc1nnc(-c2ccccc2)o1)n1c2c(c3ccccc31)CCCC2	54.2	i	-0.2	2.3	1.4
SMILES	Insulin prom inh	Autophagy HCS	Ins promoter up	PERK inhibitor	eIF4E-4G inh
COc1ccc(/C=C(\C#N)C(=O)NCC2CCCO2)cc1OC (centres undefined)	nt	i	-0.01	1.0	-5.0
COc1ccccc1NC(=O)COC(=O)C1CC2C=CC1C2 (centres undefined)	-66.7	i	3.01*	1.1	-0.3
COC(=O)c1cccc(NC(=O)CCCOc2cccc(C)c2)c1	6.2	i	-0.21	-0.1	nt
COc1ccc(N2CCN(CCCNC(=O)CN3CCN(Cc4ccccc4C)C3=O)CC2)cc1	nt	+	0.03	-1.6	-13.9
Cc1cc(NS(=O)(=O)c2ccc(NC(=O)c3oc4ccccc4c3C)cc2)no1	78.6*	i	1.41	1.2	-7.5
CCOC(=O)c1cc(-c2ccccc2)sc1NC(=O)C(C)(C)C	57.7	i	-0.01	2.2	0.7
CCn1nc(C(=O)Nc2nc3ccc(C)cc3s2)c2ccccc2c1=O	-37.1	+	-0.14	-0.8	-5.6

Compound activity: PubChem BioAssay, several laboratories
